Source: PubChem BioAssay (National Center for Advancing Translational Sciences (NCATS))
An excerpt weighted towards active compounds, which were near 19% of everything screened.
IL-1B inflam inh: inhibitors of inflammasome signaling (IL-1 beta secretion); THP-1 LPS/ATP IL-1B secretion, AlphaLISA, 16 h; hits give low values; activity change, % at 57.5 µM; 360,000 compounds, 4.7% hits; in the data active = activity change below about -50%; inconclusive = mostly about -30% to -49%
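Secreted IL-1B measured by AlphaLISA bead assay after 16 h compound exposure of THP-1 cells; compounds (final up to 57.5 uM) added 1 h before LPS (250 ng/mL) and ATP (1.25 mM) stimulation; lower signal means less secretion.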
HT1080NT lethal: kills 2HG-producing HT-1080-NT fibrosarcoma cells | HT-1080-NT fibrosarcoma viability, CellTiter-Glo ATP luminescence, 48 h | Potency, µM (titrated, usually from 46.1 µM), for the others: at the highest dose activity, negative = less viability, usual class: cytotoxic | 360,000 compounds, 1.6% hits | AID 686970;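 also: NT is the 2HG producing partner of a matched IDH1 knockdown line; potency is read from the fitted curve at half-maximal effect; 0% = DMSO-treated cells and -100% = media-only wells without cells; nearly all actives have a fitted effect of over 55% in size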
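Viability of the 2HG-overproducing fibrosarcoma line after 48 hours of compound exposure at 37 degrees C was determined by luminescence with CellTiter-Glo, and concentration-effect curves were then fitted and categorized.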
HT1080 IDH1KD tx: kills HT-1080 cells with IDH1 knockdown; Potency, µM (series often up to 46.1 µM), for the others: top-dose activity, negative = toxicity, hits mostly cytotoxic; 360,000 compounds, 2% hits; HT-1080 IDH1 knockdown viability, ATP luminescence, 48 h;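 also: potency is read from the fitted curve at half-maximal effect; 0% = DMSO wells and -100% = cell-free medium wells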
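After a 2 h attachment period, IDH1KD HT-1080 cells took pin-transferred compound for 48 h at 37 °C; ATP-based luminescence after 10 min room-temperature reagent incubation reported viability.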
TDP1 cell noCPT: qHTS for Inhibitors of human tyrosyl-DNA phosphodiesterase 1 (TDP1): qHTS in cells in absence of CPT; DT40 Tdp1-/- hTDP1 cells, no CPT, ATP luminescence, 48 h; Potency, µM (doses to about 46.2 µM), for the others: top-dose activity change, negative = growth inhibition, actives largely listed as inhibitors; 420,000 compounds, 15% hits; AID 686978, 2013; also: potency is read from the fitted curve at half-maximal effect; nearly all actives have a fitted effect of over 55% in size
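A cellular qHTS used chicken DT40 cells lacking endogenous Tdp1 but carrying stably transfected human TDP1. Compounds were applied without camptothecin, and cell growth kinetics were judged by ATP-dependent luminescence after ≥48 hr.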
DT40 TDP1 CPT: growth inhibition of DT40 Tdp1-/-;hTDP1 cells with camptothecin (screen for TDP1 inhibitors); 420,000 compounds, 12% hits; AID 686979; Potency, µM (series often up to 46.2 µM), inactives show top-dose activity change, negative = growth inhibition, hits mostly inhibitors; chicken DT40 Tdp1-/-;hTDP1 cells + 20 nM CPT, ATP luminescence, 48 h; also: potency is read from the fitted curve at half-maximal effect; nearly all actives have a fitted effect of over 55% in size
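Cell growth measured by CellTiter-Glo luminescence after a minimum 48 h, 37 C compound exposure with 20 nM CPT in Tdp1-knockout DT40 cells stably expressing hTDP1, seeded 400/well; qHTS titration format.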
ELG1 repair inh: inhibitors of ELG1-dependent DNA repair in HEK293T cells; HEK293T ELG1-luciferase reporter, luminescence, 16 h; DNA damage induced by 5-fluorouridine; Potency, µM (top dose mostly 46.1 µM), for the others: at the top dose activity change, negative = inhibition, most hits filed as inhibitors; 330,000 compounds, 2.3% hits; AID 504467; also: potency is read from the fitted curve at half-maximal effect; nearly all actives have a fitted effect of over 55% in size
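Reporter activity after DNA damage by 5-fluorouridine is monitored. Compound-treated cells incubate 16 hr at 37 °C, then ONE-Glo is added for 30 min before luminescence reading.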
* = called active by the depositor; ? = inconclusive; / = no result given; [ ] = another dose, or the depositor's remark. Unless noted, calls follow the shape of the dose curve; as a rule, active = well fitted curve in the direction sought with a large enough effect; inconclusive = small, poorly fitted or top-dose-only effect, or another doubt; inactive = no such curve, though single readings can be large; an effect the other way counts as inactive or inconclusive. Unless noted, % is scaled to controls: 0 for no effect and ±100 for the full control effect.

SMILES	IL-1B inflam inh	HT1080NT lethal	HT1080 IDH1KD tx	TDP1 cell noCPT	DT40 TDP1 CPT	ELG1 repair inh
COc1cc2c(C(=O)N3CCN(c4ccccc4F)CC3)cn(C)c(=O)c2cc1OC	13	-4%	-27%	-24%	-8%	0%
CC(=O)c1ccc(N2CCN(C(=O)c3n[nH]c4ccccc34)CC2)cc1	-21	-8%	-11%	?	?	0%
O=C(O)c1cc([N+](=O)[O-])ccc1NCCCc1ccccc1	-6	-23%	-2%	?	?	/
COc1ccc(C2CC(c3cccs3)=NN2C(=O)CSc2nc(=O)n3ccc(C)cc3n2)cc1 (configuration not stated)	?	-9%	-22%	5.8µM*	?	-14%
Cn1nc(-c2ccc(Cl)cc2)c2cc(C(=O)NCC3CCCO3)sc21 (configuration not stated)	?	?	-21%	?	?	16µM*
Cc1ccc(-c2ccc(=O)n(CC(=O)NCCC(C)C)n2)cc1	-16	-3%	-3%	15%	-7%	15%
COCCN(C(=O)COC(=O)C1CCCCC1)c1c(N)n(Cc2ccccc2)c(=O)[nH]c1=O	7	1%	1%	12%	2%	/
Cc1ccc2oc(/N=C(\N)NC(=O)C(C)(C)C)nc2c1	/	-12%	-7%	?	?	?
COc1cc(C(=O)OC(C)C(=O)Nc2ccc3c(c2)OCO3)ccc1OCc1c(C)noc1C (configuration not stated)	-16	-1%	-3%	-24%	-9%	?
O=C(Nc1nn(Cc2ccc(Cl)cc2)cc1Br)c1ccc(COc2ccccc2Cl)o1	?	-13%	-20%	26µM*	26µM*	18µM*
Cc1ccc(NS(=O)(=O)c2cc(NC(=O)c3ccc4c(c3)NC(=O)CS4)ccc2C)c(C)c1	-115*	?	?	?	?	18µM*
Cc1ccc(C2c3c(-c4ccccc4O)n[nH]c3C(=O)N2Cc2ccncc2)cc1 (configuration not stated)	?	?	?	23µM*	?	-17%
CCSc1nc2ccccc2n1CC(N)=O	6	10%	-14%	-7%	-17%	-5%
NC(=O)c1ccccc1NC(=O)Nc1cccc(Cl)c1Cl	-6	-15%	-1%	9.2µM*	5.8µM*	-2%
CC[C@]12c3[nH]c4ccc(Cl)cc4c3CCN1C(=O)[C@@H](CC(=O)NC/C=C(\C)CCC=C(C)C)C[C@@H]2C(=O)N1CCN(C(=O)C2CC2)CC1	?	?	21µM*	21µM*	?	?
CCN(Cc1ccccc1)S(=O)(=O)c1ccc(C(=O)N(CCCN(C)C)c2nc3c(C)c(C)ccc3s2)cc1	-84*	?	18µM*	16µM*	?	?
Cc1[nH]c2ccccc2c1N=Nc1ccccc1C(=O)O	7	-9%	-8%	?	-30%	29%
O=C(C1CN(C(=O)c2cc3ccccc3o2)c2ccccc2O1)N1CCCCC1 (configuration not stated)	-18	-8%	-10%	?	?	/
Cc1ccc(S(=O)(=O)c2cc3ccccc3nc2N)cc1	22	-7%	-1%	-23%	-13%	-10%
CC(=O)Nc1nc2ccccc2n1Cc1ccc(Cl)cc1	46	?	16µM*	?	23µM*	13µM*
COc1cccc(Nc2ncc3nc(-c4cc(F)cc(F)c4)c(=O)n(C4CC4)c3n2)c1	/	/	/	2%	11%	/
Cn1c(Sc2ccc(Cl)cc2)c(C=O)c2ccccc21	-81*	?	?	21µM*	?	7.3µM*
COc1ccc(CNCC(O)(c2ccccc2)c2ccccc2)cc1	-78*	-9%	-20%	18µM*	?	-8%
COc1cccc(N(C(=O)CS(=O)CC(=O)Nc2ccc(F)cc2)C(C(=O)NC2CCCCC2)c2cccs2)c1 (configuration not stated)	0	?	?	?	?	-9%
Cc1ccc(S(=O)(=O)N(C)/N=C2/C(=O)N(CC(=O)O)c3ccccc32)cc1	-9	-2%	1%	-18%	-5%	0%
SMILES	IL-1B inflam inh	HT1080NT lethal	HT1080 IDH1KD tx	TDP1 cell noCPT	DT40 TDP1 CPT	ELG1 repair inh
COc1ccc(CCn2c(C)nc3ccccc3c2=O)cc1OC	-2	18%	8%	21µM*	?	?
NS(=O)(=O)c1ccc(N2N=C(c3ccccc3)CC2c2ccc(Br)cc2)cc1 (configuration not stated)	-25	?	?	?	?	/
Cc1nc(C(=O)NNC(=O)c2c(-c3c(Cl)cccc3Cl)noc2C)cs1	56	?	?	16µM*	?	1%
CC[C@@H](C)[C@H]1O[C@]2(CC[C@@H]1C)C[C@@H]1C[C@H](C/C=C(/C)[C@H](O[C@@H]3C[C@H](OC)[C@H](O[C@@H]4C[C@H](OC)[C@@H](O)[C@H](C)O4)[C@H](C)O3)[C@@H](C)/C=C\C=C3CO[C@@H]4[C@H](O)C(C)=C[C@@H](C(=O)O1)[C@]34O)O2 (tested in a mixture with another compound)	/	/	/	?	12µM*	/
COc1cccc(-c2nc(CS(=O)(=O)CC(=O)NCc3ccc(C)cc3)c(C)o2)c1	/	/	/	?	23µM*	/
Cc1cc(C)c(C)c(S(=O)(=O)N2CCC(C(=O)NNC(=O)c3ccccc3O)CC2)c1C	31	-21%	?	16µM*	?	-15%
COc1cc(OC)cc(-c2cc3nc(C)c(CCC(=O)Nc4ccccc4OC)c(C)n3n2)c1	/	/	/	23µM*	?	/
CC(=O)c1ccc(S(=O)(=O)N2CCN(c3nn(C)c(=O)n(C)c3=O)CC2)cc1	6	-2%	-11%	1%	-17%	9%
Cc1nc2ccc(NC(=O)c3ccc(S(=O)(=O)N(C)C)cc3)cc2s1	-11	23%	-2%	3%	-16%	-14%
O=C(NCc1ccccc1)C1=C[C@@H](c2ccc(C(F)(F)F)cc2)C[C@@H](OCCCCO)O1	-6	-7%	-6%	26µM*	?	/
CCCc1cc(=O)[nH]c(SCC(=O)c2cc(C)n(CC(F)(F)F)c2C)n1	59	5%	-3%	-2%	8%	5%
CN1CCN(C(=O)COCc2cc(-c3ccc4c(c3)OCO4)on2)CC1	-9	19%	0%	0%	3%	?
O=Nc1c(-c2ccccc2)[nH]n(-c2ccccc2)c1=O	-18	-8%	?	?	3%	-3%
S=C1SC2(CCCCCC2)NC2=C1CCCCC2	14	0%	2%	13µM*	?	/
Cn1nnnc1SCC(=O)Nc1cc(S(=O)(=O)N2CCCC2)ccc1Cl	-6	4%	6%	0%	9%	8%
Cc1cc(C)cc(Oc2nc3ccccn3c(=O)c2/C=C(\C#N)C(=O)NC2CCS(=O)(=O)C2)c1 (configuration not stated)	12	-29%	?	9.2µM*	?	0%
COc1cc(-c2noc(-c3ccc(N(C)C)c([N+](=O)[O-])c3)n2)cc(OC)c1OC	/	/	/	26µM*	21µM*	/
Fc1ccc(-[n+]2nc(Nc3ccccc3)sc2-c2c(Cl)cccc2Cl)cc1	-94*	?	-23%	?	18µM*	?
